Screening results (PubChem BioAssay)
An excerpt weighted towards active compounds, which were near 10% of everything screened.
ALDH1A1 block: qHTS Assay for Inhibitors of Aldehyde Dehydrogenase 1 (ALDH1A1). 220,000 compounds, 7.3% hits. AID 1030, 2008. Purified ALDH1A1, NADH fluorescence, propionaldehyde substrate. Potency, µM (doses to about 75.3 µM), usual class: inhibitors. Aldehyde dehydrogenase 1A1 (Homo sapiens), P00352
12-hLO inh: qHTS Assay for Inhibitors of 12-hLO (12-human lipoxygenase); purified 12-hLO, xylenol orange hydroperoxide absorbance; Potency, µM (doses to about 57.1 µM), usual class: inhibitors; 150,000 compounds, 0.12% hits; active means well fitted inhibition curve with a large enough effect; inconclusive means small, poorly fitted or top-dose-only effect; further: nearly all actives have a fitted effect of over 55% in size
Target sequence (P18054 whole entry, looked up): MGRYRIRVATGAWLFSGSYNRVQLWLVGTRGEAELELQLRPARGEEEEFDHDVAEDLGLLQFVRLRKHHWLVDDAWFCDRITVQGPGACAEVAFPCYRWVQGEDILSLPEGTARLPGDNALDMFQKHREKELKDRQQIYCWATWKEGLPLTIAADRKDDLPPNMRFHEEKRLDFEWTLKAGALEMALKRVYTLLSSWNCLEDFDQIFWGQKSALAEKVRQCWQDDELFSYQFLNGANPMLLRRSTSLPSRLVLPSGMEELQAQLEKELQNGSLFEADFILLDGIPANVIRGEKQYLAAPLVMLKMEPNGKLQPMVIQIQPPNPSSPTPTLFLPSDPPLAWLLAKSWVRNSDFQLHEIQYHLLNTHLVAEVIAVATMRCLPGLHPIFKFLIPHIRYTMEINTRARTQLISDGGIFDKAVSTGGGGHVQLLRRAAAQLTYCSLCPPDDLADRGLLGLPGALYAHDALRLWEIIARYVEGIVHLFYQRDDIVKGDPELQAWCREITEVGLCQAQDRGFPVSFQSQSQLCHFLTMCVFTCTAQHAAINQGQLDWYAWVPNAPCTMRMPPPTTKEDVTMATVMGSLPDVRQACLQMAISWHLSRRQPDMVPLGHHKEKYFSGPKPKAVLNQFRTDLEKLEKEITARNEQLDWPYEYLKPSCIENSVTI
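Xylenol orange chromogenic assay: hydroperoxide from 12hLO oxidises Fe(II), giving red-shifted Fe(III)-XO absorbance. Conditions: 150 nM enzyme, 40 uM arachidonic acid, 25 mM Hepes pH 7.0, 0.01% Triton X-100, 30 min, room temperature.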
HPGD block: qHTS Assay for Inhibitors of HPGD (15-Hydroxyprostaglandin Dehydrogenase); 15-hydroxyprostaglandin dehydrogenase [NAD(+)] (Homo sapiens), P15428; purified HPGD, NADH fluorescence kinetic, PGE2 substrate; Potency, µM, hits mostly inhibitors; 150,000 compounds, 4.3% hits; AID 894, 2007
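20 nM HPGD preincubated 15 min at room temperature with compound in 50 mM Tris-HCl pH 8, 0.01% Tween 20. Started with 1 mM NAD+ and 30 uM prostaglandin E2; NADH fluorescence (360/450 nm) read 5 times over 30-s intervals, last minus first.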
LMNA splice mod: qHTS Assay for Modulators of Lamin A Splicing; 200,000 compounds, 0.01% hits; Potency, µM (top dose mostly 46.1 µM), hits mostly inhibitors; HeLa LMNA splicing GFP/RFP minigene ratio, 48 h; active means well fitted inhibition curve with a large enough effect in the signal ratio, with a control signal flat, not every such curve was filed as active; inconclusive means small, poorly fitted or top-dose-only effect, or effect the other way, or a change in a side signal; the % refers to the signal ratio
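S3 HeLa cells stably expressing lamin A-EGFP splicing minigene plus DsRed2, 600 cells/well, 48 h compound exposure at 37C. Laser-scanning cytometry; analysed as GFP (500-530 nm)/RFP (575-640 nm) total intensity ratio; 0.5% DMSO vehicle.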
PNC inhibitor: High Content Assay for Compounds that inhibit the Assembly of the Perinucleolar Compartment | AID 2417, 2010 | PC3M PTB-GFP, PNC prevalence imaging, 16 h; hits give low values | 140,000 compounds, 3.1% hits | activity change (PNC), negative = inhibition, % at 10 µM;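 active means readout at or below -70, meaning at least 70% loss of cells showing the perinucleolar compartment, a nuclear body marking cancer cells; inconclusive means readout between -30 and a set limit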
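Read-out is percentage of cells bearing a perinucleolar compartment, from automated 20x imaging of fixed, Hoechst-stained PC3M PTB-GFP cells. Cells were seeded 4 h, then exposed 16 h to compound (23 nl of library stock) in duplicate plates.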
Hits are given with their value; - = inactive; ? = inconclusive; . = no result given; [ ] = remark or other dose. Unless noted, the call rests on the fitted dose curve; in most records, active means well fitted inhibition curve with a large enough effect (not every such curve was filed as active); inconclusive means small, poorly fitted or top-dose-only effect, or another doubt; inactive means no such curve, though single readings can be large or run the other way.

SMILES | ALDH1A1 block | 12-hLO inh | HPGD block | LMNA splice mod | PNC inhibitor
O=C(NCC(c1ccc(Cl)cc1)N1CCCCC1)c1ccccc1 (stereo unspecified) | . | . | . | - | .
COC(=O)C1=C(C)N(Cc2ccco2)C(=O)/C1=C\c1ccc([N+](=O)[O-])cc1 | 15µM | . | . | ? | .
CCOC(=O)/C(C#N)=C/c1ccc(OCC(=O)Nc2ccc(OC)cc2)c(OC)c1 | 5µM | - | - | - | -
Cc1csc2nc(COC(=O)c3cccc(NC(=O)COc4ccccc4Cl)c3)cc(=O)n12 | . | . | . | - | .
COc1cc(C2NC(=S)NC(C)=C2C(=O)c2ccccc2)ccc1O (stereo unspecified) | ? | - | - | - | -
COc1ccc(OC)c(NC(=O)CSc2ccc3ccccc3c2)c1 | 11µM | - | . | ? | ?
Cc1c(C(=O)NCCSCc2ccccc2)cccc1[N+](=O)[O-] | 3.2µM | . | . | - | .
COc1cccc(C2C3=C(Nc4[nH]n(-c5ccccc5)c(=O)c42)c2ccccc2C3=O)c1 (stereo unspecified) | 20µM | - | - | - | ?
Cc1cccc(OC(=O)c2cc(-c3ccc4c(c3)OCCO4)on2)c1C | . | . | . | - | .
COC(=O)C(CCCCNC(=O)OCc1ccccc1)NC(=O)CN (stereo unspecified) | 28µM | - | - | - | -
CC(C)(C)C(=O)N1CCc2cc(-c3csc(N)n3)ccc21 | - | - | - | - | -
CCOC(=O)c1ccc(N2CCN(c3cc(C)ccc3C)CC2)c(NC(=O)Nc2ccc(Cl)cc2)c1 | . | . | . | - | .
O=C(CCN1CCc2ccccc2C(c2ccccc2)C1)c1ccc2c(c1)OCCO2 (stereo unspecified) | 0.141µM | - | - | ? | -
COc1cc2c(cc1OC)C1C(=O)c3c(cc4c(c3O)C=CC(C)(C)O4)OC1CO2 (stereo unspecified) | - | - | - | - | .
CC(CCc1ccccc1)NC(=O)CN1CCN(c2ccccc2)CC1 (stereo unspecified) | 31.6µM | . | . | . | .
Cc1cccc(C)c1OCC(=O)N1CC2(C)CC1CC(C)(C)C2 (stereo unspecified) | - | - | - | - | -
O=c1[nH]c2ccc(NS(=O)(=O)c3ccc(F)cc3)cc2s1 | . | . | . | - | .
O=C(CSc1nnc(C2CC2)n1Cc1ccco1)NCC(F)(F)F | 23.8µM | . | . | - | .
COC(=O)N1CCC[C@@]2(CCN(Cc3cc(C(F)(F)F)cc(C(F)(F)F)c3)C2)C1 | - | - | - | . | .
O=C(NC(NNc1ccc([N+](=O)[O-])cc1)(C(F)(F)F)C(F)(F)F)c1ccccc1Cl | 14µM | ? | 14µM | - | -
Cc1ccc(C2CC(c3ccccc3)n3ncnc3N2)cc1 (stereo unspecified) | - | - | - | - | -
O=C(NCCCCN1CCCC1)c1ccc(Cc2nc3ccccc3[nH]2)cc1 | - | - | - | . | .
O=CC1=C(N2CCOCC2)/C(=C/c2ccc(Cl)cc2)CC1 | 11µM | . | . | . | .
CC1=C(C(=O)Nc2ccccn2)C(c2ccc(Br)cc2)NC(=S)N1 (stereo unspecified) | 0.71µM | - | - | - | ?
Cc1ccc(NC(=O)c2cc(S(=O)(=O)N3CCCC(C)C3)cn2C)c(Br)c1 (stereo unspecified) | . | . | . | - | .
SMILES | ALDH1A1 block | 12-hLO inh | HPGD block | LMNA splice mod | PNC inhibitor
CCOc1cccc2cc(-c3nc4sc5c(c4c(=O)[nH]3)CCC(C(C)(C)C)C5)c(=O)oc12 (stereo unspecified) | . | . | . | - | .
CC(C)(C)c1ccc(S(=O)(=O)N2CCC(CO)(CC3CCCCO3)CC2)cc1 (stereo unspecified) | 0.32µM | . | . | . | .
CNc1ccnc(-c2cccc(NS(C)(=O)=O)c2)n1 | - | . | . | - | .
O=C(Nc1ccc2c(c1)CCCN2C(=O)c1cccs1)c1ccc(F)c(F)c1 | . | . | . | - | .
CCn1c(=O)c(-[n+]2ccccc2)c(O)c2ccccc21 | 25.1µM | - | - | - | -
CCc1ccc(NC(=O)C(=O)NCCc2sc(-c3ccc(C)cc3)nc2C)cc1 | . | . | . | - | .
C=CCn1c(SCC(=O)Nc2ccc3c(c2)OCCO3)nnc1-c1ccccn1 | ? | - | - | - | -80.6
CN1CCN(c2ncc3nc(-c4cc(F)cc(F)c4)c(=O)n(CCC#N)c3n2)CC1 | ? | . | . | - | .
COc1cc(/C=N/n2c(-c3ccccc3)n[nH]c2=S)ccc1O | 25µM | . | . | . | .
CCOc1cc2c(cc1OCC)C(c1ccccc1OC)OC(=O)C2 (stereo unspecified) | 11µM | - | - | - | -
